Among the data in PubChem BioAssay (NCI) are growth inhibition values, retold here.

The panel holds about 79,000 compounds, 15% with a hit somewhere; the sample as a whole holds those more often. Values without a mark were called inactive. Activity calls are given as the source filed them. No stated cut-off is given here; in the data, active means growth inhibition above about 70%; inactive means the rest.

Test [1] in a line: NCI Yeast Anticancer Drug Screen. Data for the rad50 strain (AID 155).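 Further: 0% = growth of vehicle-only cultures of the same strain.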 The settings on record: S. cerevisiae rad50 strain growth inhibition, active compounds read high. The method in brief:
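Inhibition values express reduced yeast growth in compound-treated cultures relative to vehicle-treated controls.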

Test [2] in a line: NCI Yeast Anticancer Drug Screen. Data for the mec2-1 strain (AID 157). As to conditions: S. cerevisiae mec2-1 strain, active compounds read high. The method in brief:
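Each compound was tested on mec2-1 yeast, a strain altered in DNA damage repair or cell cycle control. Growth inhibition is reported relative to vehicle.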

Test [3] can be described thus: NCI Yeast Anticancer Drug Screen. Data for the sgs1 mgt1 strain (AID 161).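 Further: 0% = growth of cultures given vehicle only.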 The settings on record: S. cerevisiae sgs1 mgt1 strain, active compounds read high. A digest of the protocol: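 Inhibition of yeast growth, normalised to vehicle-treated controls, is reported for a strain bearing genetic alterations in DNA damage repair.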
Test [4] is described as follows: NCI Yeast Anticancer Drug Screen. Data for the cln2 rad14 strain (AID 165).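 Further: 0% = growth equal to vehicle treated cultures.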 As to conditions: S. cerevisiae cln2 rad14 strain, active compounds read high. A digest of the protocol: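 Test compounds were added to cln2 rad14 yeast cultures; inhibition of growth was then determined by comparison with vehicle treatment.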
Test [5] can be described thus: NCI Yeast Anticancer Drug Screen. Data for the bub3 strain (AID 167). As to conditions: S. cerevisiae bub3 mutant strain, active compounds read high. A digest of the protocol:
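Steps: expose the mutant yeast strain to compound; grow alongside vehicle-treated cultures; measure growth; express inhibition against the vehicle cultures.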

Test [6] is described as follows: NCI Yeast Anticancer Drug Screen. Data for the mlh1 rad18 strain (AID 175). As to conditions: S. cerevisiae mlh1 rad18 strain growth inhibition, active compounds read high. A digest of the protocol: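 Inhibition values reflect reduced growth of mutant yeast versus vehicle-treated controls following compound exposure; the mutations affect DNA damage repair.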
The mark [7] stands for this setting: at 5.0 µM (retest, dose inferred, filed as 0.5).
The mark [8] stands for this setting: at 50.0 µM (retest, dose inferred, filed as 5.0).

Turning to `Cc1cc(Cl)ccc1OCC(=O)Oc1c(Cl)c(Cl)c(Cl)c(Cl)c1Cl`, the growth inhibition is 7% in test [1] (setting [7]); 36% in test [1] (setting [8]); 65.8% in test [1] (at 50.0 µM); 8% in test [2] (setting [7]); 13% in test [2] (setting [8]); 73% (active) in test [2] (at 50.0 µM). In addition, the growth inhibition is 0% in test [3] (setting [7]); 42% in test [3] (setting [8]); 67.6% in test [3] (at 50.0 µM); -12% in test [4] (setting [7]); 33% in test [4] (setting [8]); 42.8% in test [4] (at 50.0 µM). Also, the growth inhibition is -6% in test [5] (setting [7]); 19% in test [5] (setting [8]); 68.9% in test [5] (at 50.0 µM); 7% in test [6] (setting [7]); 50% in test [6] (setting [8]); 76% (active) in test [6] (at 50.0 µM).

For the compound `CSc1nc(=S)c2[nH]c(C)nc2[nH]1`, the growth inhibition was 0% in test [1] (setting [7]); 4% in test [1] (setting [8]); 93.3% (active) in test [1] (at 50.0 µM); -2% in test [2] (setting [7]); -3% in test [2] (setting [8]); 99.6% (active) in test [2] (at 50.0 µM). Further, the growth inhibition in test [3] (setting [7]) was 0%; in test [3] (setting [8]), 1%; in test [3] (at 50.0 µM), 99.2% (active); in test [4] (setting [7]) it was -3%; in test [4] (setting [8]) it was 6%; in test [4] (at 50.0 µM), 98.5% (active). Also, the growth inhibition was -1% in test [5] (setting [7]); -6% in test [5] (setting [8]); 99.6% (active) in test [5] (at 50.0 µM); 1% in test [6] (setting [7]); 3% in test [6] (setting [8]); 97.5% (active) in test [6] (at 50.0 µM).

With `N#CSCC(=O)c1ccc(Cl)cc1`, the growth inhibition in test [1] (setting [7]) is 43%; in test [1] (setting [8]) it was 61%; in test [1] (at 50.0 µM), 89.5% (active); in test [2] (setting [7]), 60%; in test [2] (setting [8]), 63%; in test [2] (at 50.0 µM), 91% (active). For the same compound, the growth inhibition was 92% (active) in test [3] (setting [7]); 98% (active) in test [3] (setting [8]); 92.5% (active) in test [3] (at 50.0 µM); 83% (active) in test [4] (setting [7]); 98% (active) in test [4] (setting [8]); 89.5% (active) in test [4] (at 50.0 µM). The growth inhibition in test [5] (setting [7]) was 93% (active); in test [5] (setting [8]), 99% (active); in test [5] (at 50.0 µM) it was 89.5% (active); in test [6] (setting [7]) it was 36%; in test [6] (setting [8]), 56%; in test [6] (at 50.0 µM), 89.5% (active).

Consider `CCCCCCCCCCCCCCCCOP(=O)([O-])OCC[N+](C)(C)C`, for which the growth inhibition in test [1] (setting [7]) was 99% (active); in test [1] (setting [8]) it was 99% (active); in test [1] (at 50.0 µM), 99.8% (active); in test [2] (setting [7]), 99% (active); in test [2] (setting [8]), 100% (active); in test [2] (at 50.0 µM), 99.6% (active). Moreover, the growth inhibition in test [3] (setting [7]) was 66%; in test [3] (setting [8]), 100% (active); in test [3] (at 50.0 µM), 99.6% (active); in test [4] (setting [7]) it was 97% (active); in test [4] (setting [8]), 99% (active); in test [4] (at 50.0 µM), 99.2% (active). Moreover, the growth inhibition in test [5] (setting [7]) is 99% (active); in test [5] (setting [8]), 99% (active); in test [5] (at 50.0 µM), 99.7% (active); in test [6] (setting [7]), 98% (active); in test [6] (setting [8]) it was 99% (active); in test [6] (at 50.0 µM), 99.8% (active).

Consider `C[n+]1c(-c2ccc(/C=N/NC(=O)C(=O)N/N=C/c3ccc(-c4cn5ccccc5[n+]4C)cc3)cc2)cn2ccccc21`, for which the growth inhibition in test [1] (setting [7]) is 59%; in test [1] (setting [8]), 95% (active); in test [1] (at 50.0 µM), 89.8% (active); in test [2] (setting [7]), 63%; in test [2] (setting [8]) it was 97% (active); in test [2] (at 50.0 µM), 92.1% (active). Moreover, the growth inhibition in test [3] (setting [7]) is 69%; in test [3] (setting [8]) it was 98% (active); in test [3] (at 50.0 µM), 88.6% (active); in test [4] (setting [7]) it was 28%; in test [4] (setting [8]), 91% (active); in test [4] (at 50.0 µM) it was 84.7% (active). In addition, the growth inhibition is 64% in test [5] (setting [7]); 98% (active) in test [5] (setting [8]); 91% (active) in test [5] (at 50.0 µM); 70% (active) in test [6] (setting [7]); 98% (active) in test [6] (setting [8]); 89.5% (active) in test [6] (at 50.0 µM).

As for `CC(=O)OCc1ccc(O)c2ncccc12`, the growth inhibition in test [1] (setting [7]) is -127%; in test [1] (setting [8]), 74% (active); in test [1] (at 50.0 µM) it was 95.7% (active); in test [2] (setting [7]) it was -49%; in test [2] (setting [8]) it was 83% (active); in test [2] (at 50.0 µM), 94% (active). Further, the growth inhibition in test [3] (setting [7]) is -51%; in test [3] (setting [8]), 45%; in test [3] (at 50.0 µM) it was 54.2%; in test [4] (setting [7]), -44%; in test [4] (setting [8]), 75% (active); in test [4] (at 50.0 µM) it was 41%. In addition, the growth inhibition is -56% in test [5] (setting [7]); 74% (active) in test [5] (setting [8]); 67.1% in test [5] (at 50.0 µM); -103% in test [6] (setting [7]); 54% in test [6] (setting [8]); 55% in test [6] (at 50.0 µM).
